Measurements taken from paper PMC5540273 (PLoS ONE, 2017).
Several values for one entry are separate records, joined by “and”; a condition that tells them apart may be missing. Identical values can stand only once. Like-named read-outs stand apart in the source and are kept apart here.

Assays:
MRCKA = conditions: concentration: 1 μM, replicates: in singlicate, n = 1
MRCKB = system: T1, MRCKB; conditions: concentration: 1 μM, replicates: in singlicate; n = 1
T1 construct: gene CDC42BPB

MST1R = conditions: concentration: 1 μM, replicates: in singlicate, n = 1
MST1 = system: T2, MST1; conditions: concentration: 1 μM, replicates: in singlicate; n = 1
T2 construct: gene STK4

MST2 = system: T3, MST2; conditions: concentration: 1 μM, replicates: in singlicate, n = 1
T3 construct: gene STK3

MST3 = system: T4, MST3; conditions: concentration: 1 μM, replicates: in singlicate; n = 1
T4 construct: gene STK24

MST4 = conditions: concentration: 1 μM, replicates: in singlicate; n = 1
MTOR = conditions: concentration: 1 μM, replicates: in singlicate, n = 1
MUSK = conditions: concentration: 1 μM, replicates: in singlicate; n = 1
MYLK2 = conditions: concentration: 1 μM, replicates: in singlicate; n = 1
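Also: KINOMEscan kinase panel screen.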

Row | SMILES | %Inh (MRCKA) | %Inh (MRCKB) | %Inh (MST1R) | %Inh (MST1) | %Inh (MST2) | %Inh (MST3) | %Inh (MST4) | %Inh (MTOR) | %Inh (MUSK) | %Inh (MYLK2) | %Inh (MRCKA; 1 µM) | %Inh (MST1R; 1 µM) | %Inh (MST2; 1 µM) | %Inh (MTOR; 1 µM)
1 | COC(=O)c1cccc(NC(=O)NCCNc2ccnc(Nc3ccc(F)cc3)n2)c1 [GSK1379883] | 0% | 0% | 25% | 0% | 5% | 0% | 0% | 37% | 4% | 0% | – | – | – | –
2 | COc1cc2ncnc(Nc3ccc(OCc4ccccc4Br)c(Cl)c3)c2cc1OC.Cl [GI261590] | 23% | 0% | 48% | 10% | 0% | 0% | 0% | 24% | 12% | 0% | – | – | – | –
3 | O=C(c1ccc(-c2cc(-c3c[nH]nc3-c3ccccn3)ccn2)cc1)N1CCCC1 [GW792479] | 24% | 0% | 0% | 0% | 0% | 11% | 0% | 14% | 9% | 0% | – | – | – | –
4 | COc1ccc(-c2nc3n(c2-c2ccncc2)CCC3)cc1 [SKF-104493] | – | 0% | – | 0% | – | 0% | 0% | – | 3% | 0% | 0% and 2% | 19% and 14% | 4% and 16% | 0% and 11%
5 | O=C(Nc1ccccc1)Nc1ccc(Oc2ccc3nccn3n2)cc1 | 0% | 0% | 18% | 0% | 0% | 11% | 0% | 12% | 9% | 0% | – | – | – | –
6 | COc1ccc(-c2oc3ncnc(N)c3c2-c2ccc(OC)cc2)cc1 [SB-589132] | 0% | 0% | 46% | 7% | 0% | 0% | 0% | 75% | 17% | 0% | – | – | – | –
7 | Nc1nc(-c2cccnc2)c(-c2ccnc3ccccc23)s1 [GW684083] | 0% | 0% | 18% | 4% | 10% | 10% | 0% | 27% | 11% | 0% | – | – | – | –
8 | CCn1c(-c2ccncc2)nc2cnccc21 [SB-735216] | 23% | 0% | 27% | 0% | 0% | 0% | 13% | 0% | 5% | 15% | – | – | – | –
9 | CC(=O)Nc1n[nH]c2ncc(-c3ccccc3)cc12 [SB-548492] | 0% | 10% | 41% | 0% | 1% | 5% | 15% | 6% | 9% | 37% | – | – | – | –
10 | Cc1ccc(NC(=O)c2cccc(C#N)c2)cc1-c1ccc(C(=O)Nc2ccncc2)cc1 [GSK1398463] | 3% | 8% | 38% | 0% | 0% | 0% | 0% | 4% | 10% | 26% | – | – | – | –
11 | Cl.Cl.c1ccc(-c2cc3ccncc3cc2OC2CCNCC2)cc1 [GSK1122999] | 52% | 17% | 53% | 21% | 6% | 12% | 0% | 12% | 13% | 20% | – | – | – | –
12 | CS(=O)(=O)CCNCc1nc(-c2ccc3ncnc(Nc4ccc(OCc5cccc(F)c5)c(Cl)c4)c3c2)cs1.Cl [GW583340] | 0% | 0% | 38% | 0% | 8% | 15% | 0% | 4% | 0% | 0% | – | – | – | –
13 | O=C(NCCCN1CCCC1=O)c1cnc(NCc2cc(Cl)ccc2Cl)nc1NC1CCNCC1 | 0% | 0% | 72% | 8% | 0% | 32% | 44% | 36% | 7% | 1% | – | – | – | –
14 | Fc1cccc(COc2ccc(Nc3ncnc4cc[nH]c34)cc2Cl)c1 | 10% | 0% | 30% | 16% | 19% | 23% | 0% | 0% | 10% | 0% | – | – | – | –
15 | CS(=O)(=O)CCNCc1ccc(-c2ccc3ncnc(Nc4ccc(OCc5ccccc5)c(Cl)c4)c3c2)o1.Cl [GW574783] | 0% | 2% | 17% | 23% | 0% | 0% | 0% | 30% | 19% | 16% | – | – | – | –
16 | Fc1cccc(COc2ccc(Nc3ncnc4nn5ccccc5c34)cc2Cl)c1 [GW689066] | 0% | 0% | 6% | 0% | 0% | 0% | 0% | 3% | 0% | 0% | – | – | – | –
17 | CCC(CC)(CC)n1cnc2c(N)ncnc21 [SKF-97620] | 0% | 13% | 0% | 6% | 7% | 10% | 30% | 14% | 11% | 19% | – | – | – | –
